# From PubChem BioAssay AID1851 (National Center for Advancing Translational Sciences (NCATS), 2009)
# “And” between values parts separate entries of the source, which are not always exact repeats. Identical values can stand only once. In all, about 16,000 compounds went through this assay and about 5,700 (36%) were called active. Roughly 24% stayed inconclusive and do not appear here. The call rests on the fitted dose curve; in most records, active means well fitted curve in the direction sought with a large enough effect; inconclusive means small, poorly fitted or top-dose-only effect, or effect the other way; inactive means no such curve, though single readings can be large or run the other way. The list shows a part of the results.
# Molecular target: Cytochrome P450 1A2 (Homo sapiens) (UniProt P05177)
# Test: Cytochrome panel assay with activity outcomes
# Settings: recombinant CYP, pro-luciferin dealkylation, luminescence, p450-cyp1a2; series mostly up to 57.1 µM; activity, negative = inhibition: at the top concentration
# On the % scale 0 is the no-effect control and ±100 the full control effect.
# Sequence of Cytochrome P450 1A2 (Homo sapiens) (P05177 whole entry, looked up): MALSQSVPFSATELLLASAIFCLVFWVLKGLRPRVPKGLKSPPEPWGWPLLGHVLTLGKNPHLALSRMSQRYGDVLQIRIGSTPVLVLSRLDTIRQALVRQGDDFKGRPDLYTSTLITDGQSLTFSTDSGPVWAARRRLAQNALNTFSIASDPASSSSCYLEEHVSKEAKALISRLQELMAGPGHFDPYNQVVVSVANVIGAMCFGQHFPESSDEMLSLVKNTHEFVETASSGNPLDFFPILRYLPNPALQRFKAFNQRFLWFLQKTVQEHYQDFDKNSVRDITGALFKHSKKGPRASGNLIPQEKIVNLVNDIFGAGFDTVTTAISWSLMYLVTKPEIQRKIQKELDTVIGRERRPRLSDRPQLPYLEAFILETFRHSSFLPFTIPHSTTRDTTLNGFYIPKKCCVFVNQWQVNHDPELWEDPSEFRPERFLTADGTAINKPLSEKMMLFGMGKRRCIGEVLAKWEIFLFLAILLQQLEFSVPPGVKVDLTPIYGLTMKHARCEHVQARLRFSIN
SMILES,"activity, negative = inhibition",AC50
O=C(O)/C(=C\c1ccc(O)cc1)c1cccc2ccccc12,-10.8% [at 11.4 µM] (inactive),–
CCOc1cc(CNCCO)c(Cl)cc1OCC(=O)NCCc1ccccc1,–,6.31 µM (active)
CS[C@@H](CC(=O)O)C(=O)O,6.13% [at 11.4 µM] (inactive),–
CCCC1C(=O)N(c2ccccc2)C1c1ccccc1 (stereo not given),–,12.6 µM (active)
COc1ccc2[nH]c(-c3ccccc3)c(CCNC(C)=O)c2c1,–,1.26 µM (active)
CN(C)c1ccc(-c2nc(-n3ccnc3)c3ccccc3n2)cc1,–,0.316 µM (active)
COc1ccccc1N1CCN(CCN2C(=O)CC3(CCCC3)CC2=O)CC1,-12.8% (inactive),–
Nc1cc(S(=O)(=O)O)cc2ccc(S(=O)(=O)O)cc12,-18.1% [at 2.29 µM] (inactive),–
Cc1nc2ccccc2n1CC(=O)N/N=C\c1ccccn1,-28.3% (inactive),–
CCc1c(O)nc(SCC(=O)NC(C)(C)C)n(-c2ccccc2)c1=O,–,inactive
Cn1c(=O)c(-c2ccccc2)nc2cnc(OCc3ccccc3)nc21,–,1.58 µM (active)
CCOC(=O)c1c2ccc(OCC(=O)N/N=C/c3ccc(Cl)cc3)cc2n2ccccc12,–,3.16 µM (active)
O=C(O)c1cc(-c2ccc(-c3ccc(-c4cc(C(=O)O)c5cc(Cl)ccc5n4)cc3)cc2)nc2ccc(Cl)cc12,-18.1% [at 2.29 µM] (inactive),–
COCCn1c(=O)c(-c2cccs2)nc2cnc(Oc3ccc(OC)cc3)nc21,–,2.51 µM (active)
N#CCCn1c(=O)c(-c2cccs2)nc2cnc(Nc3ccccc3)nc21,–,5.01 µM (active)
COc1cccc(C2C3=C(CC(C)(C)CC3=O)OC(N)=C2[N+](=O)[O-])c1 (stereo not given),0.0849% (inactive),–
CCOc1ccc(CC(C(N)=O)C(N)=O)cc1CN(C)C,-1.76% (inactive),–
Cn1c(=O)c(-c2ccc(Cl)cc2)nc2cnc(OCc3ccccc3)nc21,–,0.794 µM (active)
O=C(O)[C@@H]1[C@@H](C(=O)NCc2ccncc2)[C@@H]2C=C[C@@H]1O2,–,5.01 µM (active)
COc1ccccc1-c1ccc2ncnc(NCc3ccccc3)c2c1,–,2 µM (active)
O=[N+]([O-])c1ccccc1/C=N/n1c(COc2ccccc2)n[nH]c1=S,–,2.51 µM (active)
CCOc1ccccc1CNCCN1CCOCC1,2.73% (inactive),–
COC(=O)C1=C(C)N=C2SC(C)C(=O)N2C1/C=C/c1ccccc1 (stereo not given),-17.6% (inactive),–
c1ccc(C(c2ccccc2)N2CC[C@@]3(CCCNC3)C2)cc1,-27.3% (inactive),–
O=C(O)CCC(=O)N1CCN(c2ccccn2)CC1,15.9% (inactive),–

SMILES,"activity, negative = inhibition",AC50
c1coc(CN2CCN(C(c3cccs3)c3nnnn3C3CCCC3)CC2)c1 (stereo not given),-10.2% (inactive),–
NCCCc1c(-c2ccccc2)nc(N)[nH]c1=O,9.63% [at 11.4 µM] (inactive),–
COCCn1c(=O)c(-c2ccccc2)nc2cnc(N(C)C)nc21,–,3.16 µM (active)
CC(O)CN(CCC(N)=O)CCC(N)=O (stereo not given),6.43% (inactive),–
CS(=O)(=O)c1nc2ccccc2n1Cc1ccccc1,–,11.2 µM (active)
Cc1ccccc1C(=O)N1CCN(c2ccc([N+](=O)[O-])c(N3CCOCC3)c2)CC1,-5.63% (inactive),–
Cc1ccc(S(=O)(=O)N[C@H]2COC(=O)[C@H](C)COC(=O)[C@H](C)NC(=O)C/C=C\[C@H]2C)cc1,4.67% [at 11.4 µM] (inactive),–
COc1ccc(Oc2ncc3nc(-c4cccc(C#N)c4)c(=O)n(Cc4cccc(OC)c4)c3n2)cc1,-8.54% (inactive),–
COc1cccc(-c2cc(C(F)(F)F)n3ncc(S(=O)(=O)c4ccccc4)c3n2)c1,-19.7% (inactive),–
Nc1nc(SCc2ccccc2[N+](=O)[O-])c2[nH]cnc2n1,–,5.01 µM (active)
COc1ccc(-n2c(=O)c(C)nc3cnc(Nc4cccc(OC)c4)nc32)cc1,–,15.8 µM (active)
COc1cccc(NC(=S)NNC(=O)C(C)n2nc(C)c([N+](=O)[O-])c2C)c1 (stereo not given),-23.7% (inactive),–
COc1ccc(NC(=O)CSc2nnc(Cc3cccn3C)n2CCc2ccccc2)c(OC)c1,-35.8% (inactive),–
NC(=O)C[C@H](NC(=O)Cc1ccc(O)cc1O)C(=O)O,–,inactive
COc1ccc(/C(O)=C(\C#N)c2nc3ccccc3n2C)cc1OC,–,5.01 µM (active)
CCC(CC)C(=O)Nc1cccc(C(=O)Nc2ccc(OC)cc2[N+](=O)[O-])c1,-2.86% (inactive),–
CCc1cccc2nc3c(c([Si](C)(C)C)c12)Cn1c-3cccc1=O,–,2.51 µM (active)
Cc1ncc(COP(=O)(O)O)c(C)c1O,-20.3% [at 11.4 µM] (inactive),–
O=C(O)CCC(=O)c1ccc2ccc3cccc4ccc1c2c34,–,1.26 µM (active)
O=C(N/N=C/c1ccc(O)cc1)c1ccc(COc2cc(Cl)ccc2Cl)o1,–,4.47 µM (active)
Cc1cc(OC(=O)c2ccccc2Cl)cc(=O)n1C,–,3.55 µM (active)
O=C(O)c1ccccc1CN1CCC[C@@H](C(=O)O)C1,-5.22% [at 11.4 µM] (inactive),–
O=S(=O)(O)[C@@H](c1ccccc1)[C@@H](O)c1ccccc1,-13.9% [at 2.29 µM] (inactive),–
CN(C)c1ccnc(-c2cccc(NS(C)(=O)=O)c2)n1,–,1.58 µM (active)
NC(=O)[C@H]1CC2(CC(c3cccc(NC(=O)c4ccccc4)c3)=NO2)CN1C(=O)[C@H]1CCC(=O)N1 (stereo not given in full),-9.8% (inactive),–

SMILES,"activity, negative = inhibition",AC50
CC(C)NC(=O)N1CCC2(CC1)CCN(C(=O)c1cccc(F)c1)CC2,17.5% (inactive),–
CCOC(=O)N1CCN(C(=O)c2ccc3nc(N4CCC(C)CC4)sc3c2)CC1,-26.8% (inactive),–
Cc1c(C=O)c2ccccn2c1C(=O)c1ccncc1,–,1.12 µM (active)
O=C(Nc1ccc(F)cc1)c1ccc(-n2ccnc2)nc1,–,0.501 µM (active)
CCn1c(=N)c(S(=O)(=O)c2ccc(F)cc2)cc2c(=O)n3ccccc3nc21,–,1.58 µM (active)
Cn1nc(-c2ccccc2)c(C(=O)Nc2ccc(Cl)cc2)c1Cl,–,1.26 µM (active)
O=C1c2ccccc2NC(c2ccc(F)cc2)N1Cc1ccco1 (stereo not given),–,25.1 µM (active)
CCOC(=O)C1CCCN(c2ncnc3c2cnn3-c2cccc(C)c2)C1 (stereo not given),–,14.1 µM (active)
Clc1cccc2c1CN(C1=NCCN1)C2,–,0.398 µM (active)
COc1cccc([C@@H]2Oc3ccc(OC)cc3/C(=N/OC[C@@H](C)[C@H](OCc3ccccc3)C(C)C)[C@@H]2O)c1,-6.71% [at 11.4 µM] (inactive),–
Cc1sc(NC(=O)C2CCCCC2)c(C#N)c1-c1ccccc1,–,5.01 µM (active)
C=CCNC(=S)N/N=C/c1ccc(-c2cc(Cl)ccc2Cl)o1,–,0.112 µM (active)
Cn1c(O)c(C(C#N)=C2N=c3ccccc3=N2)c2ccccc21,–,1.58 µM (active)
CN(Cc1ccco1)c1ncnc2ccc(-c3ccc4c(c3)OCO4)cc12,–,0.501 µM (active)
COc1cccc(C(=O)NCCN2CCOCC2)c1,-9.55% (inactive),–
COc1ccccc1CCn1c(=O)c(-c2cc(F)cc(F)c2)nc2cncnc21,–,1.58 µM (active)
O=C(Nc1cccc2nsnc12)c1ccc(-c2cccc(Cl)c2)o1,–,2 µM (active)
COC(=O)[C@@]1(Cc2ccc(F)cc2)[C@H]2c3cc(C(=O)N4CCCC4)n(Cc4ccc(C)c(F)c4F)c3C[C@H]2CN1C(=O)c1ccccc1,-20.7% (inactive),–
COc1cccc(/C=N/NC(=O)c2c(-c3ccccc3)noc2C)c1,-18.4% (inactive),–
Cc1ccc2c(c1)N(CC(=O)NCc1cccs1)C(=O)C(C)O2 (stereo not given),–,5.01 µM (active)
O=C(O)/C=C\[C@H](O)c1ccc(Cl)cc1,-18% (inactive),–
CN(C)Cc1ccccc1-c1ccc2ncnc(NC3CCNCC3)c2c1,-9.16% (inactive),–
COC(=O)[C@@]1(Cc2ccccc2)[C@H]2c3cc(C(=O)N4CCCC4)n(Cc4ccccn4)c3C[C@H]2CN1C(=O)c1ccccc1,-15.4% (inactive),–
COc1ccc(CNc2ncncc2-c2ccccc2OC)c(OC)c1,–,5.01 µM (active)
COc1ccccc1-c1nccc(-n2ccnc2)n1,–,0.158 µM (active)

SMILES,"activity, negative = inhibition",AC50
O=c1c(-c2cc(F)cc(F)c2)nc2cncnc2n1-c1ccccc1,–,12.6 µM (active)
NC(N)=N/N=C(/c1ccccc1)c1ccc(O)cc1O,–,3.16 µM (active)
COCCNc1ccnc(-c2cccc(NS(C)(=O)=O)c2)n1,–,2 µM (active)
CCOC(=O)c1cnc2cc(-c3ccc(C(C)(C)C)cc3)nn2c1N,-13.4% (inactive),–
CN(C)C(=O)c1ccc(-c2cncnc2NCCc2cnc[nH]2)cc1,–,12.6 µM (active)
CN(C)CCNc1nc2c(c(=O)n(C)c(=O)n2C)n1C,-7.73% [at 11.4 µM] (inactive),–
COC(=O)N1CCC[C@@]2(CCN(C(=O)Nc3ccc(OC)cc3)C2)C1,-2.89% (inactive),–
C[C@H]1COC(=O)[C@H]2CCCN2C(=O)[C@@H](C)COC(=O)[C@H](Cc2ccccc2)NC1=O,-1.22% [at 11.4 µM] (inactive),–
CCOC(=O)c1ccc(S(=O)(=O)N2CCN(C)CC2)cc1,-6.34% (inactive),–
CC(=O)NC(CCS(C)(=O)=O)C(=O)Nc1c(F)cccc1F (stereo not given),-0.273% (inactive),–
NC(=O)c1ccccc1-c1nc(-n2ccnc2)c2ccccc2n1,–,2.51 µM (active)
CCN(CCO)C[C@H]1CCC[C@H]2CCCC[C@@H]21,–,5.01 µM (active)
CN(C)C(=O)c1ccc(-c2cncnc2-n2ccnc2)cc1,–,20 µM (active)
COC(=O)C(C)Sc1ccc2nnc(-c3ccc(F)cc3)n2n1 (stereo not given),–,0.794 µM (active)
CCOC(=O)/C(=C/Nc1ccccc1)[N+](=O)[O-],–,2.82 µM (active)
Cc1ccc(C2C(C(=O)c3sc(C)nc3C)=C(O)C(=O)N2CCN2CCOCC2)o1 (stereo not given),-8.98% (inactive),–
O=C(CSc1nc2ccccc2s1)N1c2ccccc2Sc2ccc(C(F)(F)F)cc21,–,1.12 µM (active)
CCc1cc2c(=O)n(-c3ccccc3)c(=S)[nH]c2s1,-27.5% (inactive),–
CCN(CC)C(=O)COc1ccc(S(=O)(=O)N2CCOCC2)cc1,2.65% (inactive),–
CN(CCc1ccccn1)c1ccc2c(c1)C(=O)c1ccccc1-2,–,0.158 µM (active)
CCS(=O)(=O)N1CCC(C(=O)NCc2cccnc2)CC1,-1.47% (inactive),–
CC(=O)NCCc1c(Cc2ccccc2)[nH]c2ccccc12,–,12.6 µM (active)
COc1cc(CN2CCN(C(=O)CC(C)C)CC2)cc(OC)c1OC,-13.1% (inactive),–
CON(C)C(=O)c1nnc2c3ccccc3n(S(=O)(=O)c3ccc(C)cc3)c2n1,-0.532% [at 11.4 µM] (inactive) and -0.966% [at 11.4 µM] (inactive),–
COCCn1c(=O)c(-c2cccs2)nc2cnc(OC)nc21,–,2.51 µM (active)
